The entries come from a sample that favours hits as a whole.
nsP2pro inh – CHIKV nsP2 protease inhibition, primary qHTS. Potency, µM (highest dose often 24.9 µM), without a hit: at the highest dose activity change, negative = inhibition, most hits filed as inhibitors. FRET peptide cleavage, nsP2pro, fluorescence 1 h. AID 1964107. 1.1% of 31,000 active; also: nearly all actives have a fitted effect of over 60% in size
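Purified recombinant nsP2pro (150 nM final) in 10 mM Tris-HCl pH 8.0 with 0.01% Tween 20 was preincubated 15 min at room temperature with compound (7 concentrations, up to 25 uM). FRET peptide 2 substrate (2.5 uM final) was then added; fluorescence was read after 1 h.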
CHIKV nsP2 cell – secondary cell-based test for CHIKV nsP2 protease inhibitors. Potency, µM (series often up to 51.1 µM), for the others: at the top dose activity change, negative = inhibition, usual class: inhibitors. AID 1964100. cell-based CHIKV nsP2 protease reporter assay. shares compounds with nsP2pro inh. 10% of 450 active; also: nearly all actives have a fitted effect of over 70% in size
CHIKV NSP2 FL – selectivity test for CHIKV nsP2 protease inhibitors: full-length NSP2; 39% of 410 active; shares compounds with nsP2pro inh; Potency, µM (series often up to 50.7 µM), for the others: at the highest dose activity change, negative = inhibition, most hits filed as inhibitors; Full-length CHIKV NSP2 protease enzymatic counterscreen; also: nearly all actives have a fitted effect of over 65% in size
Furin counterscr – selectivity counter-screen for CHIKV nsP2 protease inhibitors: human furin; shares compounds with nsP2pro inh; Recombinant human furin enzymatic counterscreen, fluorogenic substrate; Potency, µM (titrated, usually from 50.6 µM), inactives show top-dose activity change, negative = inhibition, hits mostly inhibitors; 6% of 410 active; AID 1964102
nsP2 NS23 pep – nsP2pro inhibition on native NS2/3 peptide substrate; Purified CHIKV nsP2 protease, endogenous NS2/3 peptide cleavage; Potency, µM (highest dose often 51 µM), without a hit: top-dose activity change, negative = inhibition, most hits filed as inhibitors; AID 1964103; 34% of 410 active; shares compounds with nsP2pro inh; also: nearly all actives have a fitted effect of over 55% in size
Papain counter – inhibits papain in a CHIKV nsP2 protease selectivity counterscreen; 5% of 410 active; shares compounds with nsP2pro inh; Potency, µM (doses to about 51 µM), for the others: at the top dose activity change, negative = inhibition, actives largely listed as inhibitors; purified papain protease activity, enzymatic inhibition; AID 1964104
Target sequence (P00784 whole entry, looked up): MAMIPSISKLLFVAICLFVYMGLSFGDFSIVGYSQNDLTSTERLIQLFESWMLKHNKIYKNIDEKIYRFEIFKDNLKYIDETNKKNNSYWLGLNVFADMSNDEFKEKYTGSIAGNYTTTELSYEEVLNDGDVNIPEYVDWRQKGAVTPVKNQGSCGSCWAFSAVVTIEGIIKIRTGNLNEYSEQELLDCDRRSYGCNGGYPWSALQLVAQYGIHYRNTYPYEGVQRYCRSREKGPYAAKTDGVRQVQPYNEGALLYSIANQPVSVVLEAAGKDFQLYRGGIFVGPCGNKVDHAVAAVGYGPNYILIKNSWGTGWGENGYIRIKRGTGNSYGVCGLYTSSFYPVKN
nsP2pro confirm – CHIKV nsP2 protease inhibition, confirmatory qHTS; CHIKV nsP2 protease enzymatic activity, qHTS; 43% of 410 active; Potency, µM (series often up to 25.5 µM), inactives show at the highest dose activity change, negative = inhibition, most hits filed as inhibitors; shares compounds with nsP2pro inh; also: nearly all actives have a fitted effect of over 75% in size
HCV NS3 counter – HCV NS3/4A protease inhibition, counterscreen; shares compounds with nsP2pro inh; HCV NS3/4A protease biochemical counterscreen; Potency, µM (doses to about 50.9 µM), usual class: inhibitors; 20% of 410 active; AID 1964106; also: nearly all actives have a fitted effect of over 55% in size
Numbers without * were called inactive; i = inactive; ? = inconclusive; . = no result shown; [ ] = another dose, or the depositor's remark. Calls follow the shape of the full dose curve. % is scaled to controls: 0 for no effect and ±100 for the full control effect; potency is read from the fitted curve at half-maximal effect.

SMILES	nsP2pro inh	others
Cc1ccccc1C1=CCN(c2ncc(NC(=O)c3ccc(Cl)cc3)cc2C(=O)O)CC1	?	CHIKV nsP2 cell=-5%
CS(=O)(=O)CCNCc1ccc(-c2ccc3ncnc(Nc4ccc(OCc5cccc(F)c5)c(Cl)c4)c3c2)o1	75%
O=C(N[C@H]1CCN(C(=O)c2cc(C(F)(F)F)cc(C(F)(F)F)c2)[C@H](Cc2ccc(Cl)cc2)C1)c1ccnc2ccccc12	4%[10 µM]
CCOc1ccc(-c2nn3ncccc3c2-c2ccc(S(C)(=O)=O)cc2)cc1	22%
CC1(C)[C@H](Cc2cc(COc3ccccc3)on2)C[C@@H]1NC1CCC1	i
Cc1ccsc1CN(C)c1ncnc2ccc(-c3ccoc3)cc12	-22%
CCOC(=O)c1ccoc1-c1ccc2ncnc(N(C)Cc3sccc3C)c2c1	i
CS(=O)(=O)N1CCC(OC2CCN(C(=O)c3cccnc3)CC2)CC1	i
Cc1cccc(C(=O)Nc2ccc(N3CC=C(c4ccccc4C)CC3)c(C(=O)O)c2)c1	9.5µM*	CHIKV nsP2 cell=30%;CHIKV NSP2 FL=2.1µM*;Furin counterscr=?;nsP2 NS23 pep=7.3µM*;Papain counter=1%;nsP2pro confirm=5µM*;HCV NS3 counter=1.6µM*
Oc1cc(CNC(=S)/C=C/c2cc(O)c(O)c(Br)c2)cc(O)c1O	5.6µM*	CHIKV nsP2 cell=0.22µM*;CHIKV NSP2 FL=15µM*;Furin counterscr=?;nsP2 NS23 pep=6.5µM*;Papain counter=?;nsP2pro confirm=5µM*;HCV NS3 counter=3.7µM*
COc1ccc(S(=O)(=O)N2CCN(S(=O)(=O)c3ccc(OC)cc3)CC2)cc1	1%
O=c1[nH]c2ccc(S(=O)(=O)Nc3cc(Cl)ccc3O)cc2o1	26%
COc1ccc(-c2csc(NC(=O)[C@H]3CCCCN3S(=O)(=O)c3ccc(C)cc3)n2)cc1	2%
CCOc1ncccc1C(=O)N[C@H](c1cncc(OC)c1)C1CC(O)C1 (stereo partly specified)	i
S=C(NC1CCCCC1)N[C@H]1CO[C@H]2[C@@H]1OC[C@@H]2n1nnnc1Oc1ccc(-n2ccnc2)cc1	40%
O=C(NC1CCCCC1)O[C@@H]1CO[C@H]2[C@@H]1OC[C@@H]2n1nnnc1-c1ccccc1	-4%[39.2 µM]
CC(C)COC(=O)N1[C@@H](c2ccco2)[C@@H](CO)C[C@]12CCCCNC2=O	?	CHIKV nsP2 cell=2%;CHIKV NSP2 FL=-15%;Furin counterscr=-10%;nsP2 NS23 pep=?;Papain counter=-4%;nsP2pro confirm=-18%;HCV NS3 counter=?
CCN1CCN(c2ncc3c(n2)CCN(Cc2sccc2C)C3)CC1	7%	CHIKV nsP2 cell=?;CHIKV NSP2 FL=12µM*;Furin counterscr=-9%;nsP2 NS23 pep=?;Papain counter=-4%;nsP2pro confirm=?;HCV NS3 counter=6.5µM*
CCC(=O)O[C@@H]1[C@@H](C)O[C@@H](O[C@H]2[C@H](N(C)C)[C@@H](O)[C@H](O[C@H]3[C@@H](CC=O)C[C@@H](C)[C@@H](OC(C)=O)/C=C/C=C/C[C@@H](C)OC(=O)C[C@@H](OC(=O)CC)[C@@H]3OC)O[C@@H]2C)C[C@]1(C)OC(C)=O	26%
Cc1nn(-c2ccccc2)c2c1C(C1CC1)N(C1CCN(Cc3cccc(OC(F)(F)F)c3)CC1)C2=O (stereo unspecified)	2%
C[C@@H](Nc1ncnc2[nH]c(-c3ccc(O)cc3)cc12)c1ccccc1	44%
O=C(c1ccncc1)N1CCCC(CN2CCCC2)CC1 (stereo unspecified)	-7%
Cc1cc(-c2nnc3n2CCCCC3)c(C)n1-c1cccc2ccccc12	-13%
COc1ccc(COC(=O)C2=C(C)NC(=O)CC2c2cccc(Cl)c2Cl)cc1 (stereo unspecified)	-11%
CC(=O)c1ccc(N2CCN(S(=O)(=O)c3ccc4[nH]c(=O)oc4c3)CC2)cc1	i
SMILES	nsP2pro inh	others
Cc1ccc(C)c(SC2CS(=O)(=O)c3ccccc32)c1 (stereo unspecified)	-3%
COc1ccc(C(=O)NCC(c2ccco2)S(=O)(=O)c2cccs2)cc1OC (stereo unspecified)	-17%
Cc1c(C(=O)Nc2ccc(N3CCC(N4CCOCC4)CC3)c(C#N)c2)cnn1-c1ccc(Cl)cc1	-28%
CN(Cc1ccccc1)C(=O)[C@H](NC(=O)c1cc2cc(NC(=O)c3ccccc3-c3ccc(C(F)(F)F)cc3)ccc2n1C)c1ccccc1	-4%
COC(=O)N[C@H](C(=O)N1CCC[C@H]1C(=O)Nc1ccc([C@@H]2CC[C@@H](c3ccc(NC(=O)[C@@H]4CCCN4C(=O)[C@@H](NC(=O)OC)C(C)C)cc3)N2c2ccc(C(C)(C)C)cc2)cc1)C(C)C	-19%
COc1ccccc1-c1nc(NCc2ccc(-c3cccnc3)cc2)c2ccccc2n1	i
Cc1n[nH]c(C)c1CNC(=O)C1CCCCC(=O)N1 (stereo unspecified)	i
CSCC[C@H](NC(C)=O)C(=O)O	-15%
COc1ccccc1OC1(C(=O)O)CCN(c2ncnc(C)c2C)CC1	0%
c1cncc(-c2ccc(CNc3nc(N4CCOCC4)nc4ccccc34)cc2)c1	-6%
O=C(NC1CCN(Cc2cccc(-c3cccs3)c2)CC1)c1cccc(Cl)c1	i
CNc1oc(-c2cccc3ccccc23)nc1C(=O)OC	-8%
CC(=O)OC[C@H]1O[C@@H](n2cnc(N)nc2=O)[C@H](OC(C)=O)[C@@H]1OC(C)=O	3%
CC(=O)NCC(=O)N1[C@@H]2CC[C@H]1c1ccc(Nc3ncc(C(F)(F)F)c(NC4CCC4)n3)cc12	.	CHIKV nsP2 cell=-31%;CHIKV NSP2 FL=?;Furin counterscr=-8%;nsP2 NS23 pep=-13%;Papain counter=?;nsP2pro confirm=?;HCV NS3 counter=i
CCOC(=O)/C=C/c1ccc(O)c(OC)c1	-12%
Nc1c(-c2ccncc2)cc[nH]c1=O	-20%
CC(C)(C)OC(=O)N1CCN(c2ccc(NCc3cccc(-c4ccc(C#N)cc4)n3)cc2)CC1	4%
O=C(COc1ccccc1CNc1ccc(F)cc1)Nc1ccc(F)cc1	-1%
COc1cc(OC)c(C(CC(=O)N2CC(C)CC(C)C2)c2ccc3c(c2)OCO3)c(OCC(N)=O)c1 (stereo unspecified)	-5%[39.2 µM]
O=C(O)[C@H]1C2CCC(CC2)[C@@H]1Nc1nc(-c2c[nH]c3ncc(F)cc23)ncc1F	?	CHIKV nsP2 cell=-11%;CHIKV NSP2 FL=-36%;Furin counterscr=-11%;nsP2 NS23 pep=i;Papain counter=?;nsP2pro confirm=?;HCV NS3 counter=i
COc1ccccc1OCC(=O)NCc1nc(-c2ccc(Cl)cc2)no1	-14%
CCc1ccc(NC(=O)Cn2c(=O)c3cc(Cl)ccc3n3nncc23)cc1	-15%
COC(=O)c1c(NC(=O)CCCOc2ccc(C)cc2)sc2c1C(C(=O)OC)CC2 (stereo unspecified)	2.1µM*	CHIKV nsP2 cell=18µM*;CHIKV NSP2 FL=?;Furin counterscr=-10%;nsP2 NS23 pep=12µM*;Papain counter=-14%;nsP2pro confirm=7.1µM*;HCV NS3 counter=i
